# Active and inactive are the calls of the source. Unless noted, no rule for the calls is given here.
# Assays:
# [1] = compound effects on lung adenocarcinoma cell viability – A549, calcein-AM fluorescence, 48 h, basal, profiling panel (AID 1162); conditions: higher = more signal; also: test concentration not given here
# [2] = compound effects on differentiated 3T3-L1 adipocyte viability – cell-based, 3T3-L1 adipocytes, calcein-AM fluorescence, 48 h, basal, profiling panel (AID 1163); conditions: 3T3-L1 adipocytes viability, higher = more signal; also: test concentration not given here
# [3] = compound effects on hepatocellular carcinoma cell viability – HepG2, calcein-AM fluorescence, 48 h, basal, profiling panel (AID 1164); conditions: higher = more signal; also: test concentration not given here
# [4] = compound effects on multiple myeloma cell viability – MM1S, calcein-AM fluorescence, 48 h, basal, profiling panel (AID 1165); conditions: higher = more signal; also: test concentration not given here
# [5] = calcein-AM signal in unstimulated myeloma cells – cell-based, calcein-AM fluorescence, 48 h, PK04 Diversity Set, profiling panel (AID 1166); conditions: RPMI8226 myeloma viability, higher = more signal;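 also: cells grown under basal conditions without added stimulus; test concentration not given here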
# [6] = JC-1 mitochondrial signal, unstimulated HepG2 cells – cell-based, JC-1 fluorescence, 24 h, 100 nL compound, profiling panel (AID 1167); conditions: HepG2 mitochondrial potential, higher = more signal; also: test concentration not given here
# [7] = JC-1 mitochondrial signal, unstimulated adipocytes – cell-based, JC-1 fluorescence, 3T3-L1 adipocytes, 24 h, 100 nL compound, profiling panel (AID 1168); conditions: JC-1 mitochondrial fluorescence, higher = more signal, called active from +8 up or from −8 down; also: test concentration not given here
# [8] = JC-1 mitochondrial signal, unstimulated myeloma cells – cell-based, JC-1 fluorescence, RPMI8226, 24 h, 100 nL compound, profiling panel (AID 1169); conditions: JC-1 mitochondrial potential fluorescence, higher = more signal; also: test concentration not given here
# [9] = JC-1 mitochondrial signal, unstimulated MM1S myeloma – cell-based, JC-1 fluorescence, 24 h, 100 nL compound, profiling panel (AID 1170); conditions: MM1S mitochondrial potential, higher = more signal; also: test concentration not given here
# [10] = resazurin metabolic signal in A549 cells – cell-based, resazurin fluorescence, 24 h, PK04 Diversity Set, profiling panel (AID 1171); conditions: A549 viability, higher = more signal, called active from +8 up or from −8 down; also: test concentration not given here
# [11] = resazurin metabolic signal in HepG2 cells – cell-based, resazurin fluorescence, 24 h, PK04 Diversity Set, profiling panel (AID 1172); conditions: HepG2 viability, higher = more signal; also: test concentration not given here
# [12] = budding yeast growth changes without added modifier – OD600, strain BY4716, 24 h, basal condition, primary screen (AID 1173); conditions: S. cerevisiae BY4716 growth, OD600, 24 h; higher = more signal, called active from +8 up or from −8 down
# [13] = viability profiling in MM1S myeloma cells – cell-based, resazurin fluorescence, basal, 24 h, PK04 Diversity Set, profiling panel (AID 1174); conditions: higher = more signal, called active from +8 up or from −8 down; also: test concentration not given here
# [14] = molecular target: Dihydroorotate dehydrogenase (quinone), mitochondrial (Plasmodium falciparum (isolate 3D7)) (UniProt Q08210); experiment: inhibition of P. falciparum DHODH – biochemical, C-terminal His tag, absorbance 600 nm, primary screen (AID 1175); conditions: PfDHODH enzyme, DCIP absorbance 600 nm; higher = more signal, called active from +8 up or from −8 down;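 also: recombinant parasite enzyme with a five histidine tag at its C terminus; test concentration not given here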
# Sequence of Dihydroorotate dehydrogenase (quinone), mitochondrial (Plasmodium falciparum (isolate 3D7)) (Q08210 whole entry, looked up): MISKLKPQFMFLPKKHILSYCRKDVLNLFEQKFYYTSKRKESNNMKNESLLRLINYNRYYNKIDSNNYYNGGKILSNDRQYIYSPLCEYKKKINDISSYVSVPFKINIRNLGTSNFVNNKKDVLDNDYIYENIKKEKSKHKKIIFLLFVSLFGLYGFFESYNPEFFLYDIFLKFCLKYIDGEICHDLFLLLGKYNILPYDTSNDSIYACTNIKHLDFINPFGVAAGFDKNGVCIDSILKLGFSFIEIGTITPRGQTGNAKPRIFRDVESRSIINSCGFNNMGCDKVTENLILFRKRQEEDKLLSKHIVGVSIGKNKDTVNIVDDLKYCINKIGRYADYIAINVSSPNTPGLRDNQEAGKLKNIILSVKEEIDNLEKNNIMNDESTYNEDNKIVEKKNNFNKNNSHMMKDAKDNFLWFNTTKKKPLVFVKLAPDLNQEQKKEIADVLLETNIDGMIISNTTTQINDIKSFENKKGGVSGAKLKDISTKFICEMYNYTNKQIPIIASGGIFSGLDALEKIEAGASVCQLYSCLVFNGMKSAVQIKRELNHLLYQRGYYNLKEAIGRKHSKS
# [15] = inhibition of PAO1 biofilm formation – strain PAO1, LB-PBS medium, absorbance 600 nm, primary screen (AID 1176); also: test concentration not given here; conditions: P. aeruginosa PAO1 growth/biofilm, A600, 12 h; higher = more signal
# [16] = growth modulation of vineyard yeast isolate – strain RM11-1a, OD600, basal, 24 h, primary screen (AID 1177);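 also: cultures grown under basal conditions with no added stressor; test concentration not given here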; conditions: S. cerevisiae RM11-1a growth, OD600, 24 h; higher = more signal, called active from +8 up or from −8 down
# [17] = growth of efflux-deficient E. coli DRC39 – strain DRC39, OD650, 24 h, E. coli filamentation inducers, primary screen (AID 1178);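 also: growth measured as culture turbidity by optical density at 650 nm; test concentration not given here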; conditions: E. coli DRC39 acrAB, higher = more signal, called active from +8 up or from −8 down
# [18] = growth of efflux-deficient E. coli DRC39 – strain DRC39, OD650, 48 h, E. coli filamentation inducers, primary screen (AID 1179);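 also: screen aims at cell division blockers that make cells filament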; conditions: E. coli DRC39 delta-acrAB growth, higher = more signal, called active from +8 up or from −8 down
# [19] = viability profiling in RPMI8226 myeloma cells – cell-based, resazurin fluorescence, basal, 24 h, PK04 Diversity Set, profiling panel (AID 1180); conditions: higher = more signal;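 also: RPMI8826 multiple myeloma cell line at 5000 cells per well; test concentration not given here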
# [20] = molecular target: E3 ubiquitin-protein ligase XIAP (Homo sapiens) (UniProt P98170); experiment: small molecules binding XIAP protein – biophysical, small-molecule microarray, fluorescence 635 nm, primary screen (AID 1181); conditions: higher = more signal;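 also: score merges 667 nm emission and signal to noise over triplicate slides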
# Sequence of E3 ubiquitin-protein ligase XIAP (Homo sapiens) (P98170 whole entry, looked up): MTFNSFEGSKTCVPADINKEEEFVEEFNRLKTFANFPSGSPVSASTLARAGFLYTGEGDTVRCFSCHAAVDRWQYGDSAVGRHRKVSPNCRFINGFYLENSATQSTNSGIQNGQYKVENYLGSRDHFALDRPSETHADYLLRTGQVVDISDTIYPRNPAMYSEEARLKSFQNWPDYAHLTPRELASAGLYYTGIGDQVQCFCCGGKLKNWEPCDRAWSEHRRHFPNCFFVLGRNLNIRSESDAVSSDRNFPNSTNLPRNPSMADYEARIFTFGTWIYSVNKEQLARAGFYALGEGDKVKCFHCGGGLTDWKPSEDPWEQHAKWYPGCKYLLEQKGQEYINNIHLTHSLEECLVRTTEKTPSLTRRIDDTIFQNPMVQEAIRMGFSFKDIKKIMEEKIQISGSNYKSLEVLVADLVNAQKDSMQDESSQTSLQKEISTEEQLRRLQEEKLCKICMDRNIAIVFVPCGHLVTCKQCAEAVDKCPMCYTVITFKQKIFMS
Structure (SMILES),z-score [1],z-score [2],z-score [3],z-score [4],z-score [5],z-score [6],z-score [7],z-score [8],z-score [9],z-score [10],z-score [11],z-score [12],z-score [13],composite z-score [14],z-score [15],z-score [16],z-score [17],z-score [18],z-score [19],composite z-score [20]
CCCCN1CC=CC23O[C@@H]4C=CCOC(=O)[C@@H]4[C@H]2C(=O)N(C(C)CO)[C@@H]3C1=O (stereo not given in full),-0.406,0.434,-0.208,0.638,0.0934,-1.02,-1.98 (inactive),-0.768,-0.0859,-0.384 (inactive),-0.0023,0.15 (inactive),-0.536 (inactive),-1.49 (inactive),-0.456 (inactive),-0.938 (inactive),-0.338 (inactive),-0.478 (inactive),-0.784,-0.0525
O=C1O[C@@H](c2ccccc2)[C@@H](c2ccccc2)N2[C@@H](c3ccc(O)cc3)[C@]3(C(=O)Nc4ccc(C#CC5=CCCCC5)cc43)[C@@H](C(=O)N3CCN(c4ncccn4)CC3)[C@H]12,-1.9,0.0112,-1.25,-1.2,-2.78,-0.703,0.701 (inactive),-0.588,-0.877,0.785 (inactive),1.48,-0.066 (inactive),-0.0922 (inactive),-0.824 (inactive),-0.0478 (inactive),0.207 (inactive),-0.289 (inactive),-0.348 (inactive),-0.385,0.118
CC(C)CNC(=O)[C@@]1(c2ccc([N+](=O)[O-])cc2)CC(=O)N(C2CCCCC2)[C@@H]1c1ccc(CO)cc1I,0.304,0.13,-0.108,-2,-0.317,1.15,-0.472 (inactive),-0.296,0.0603,1.02 (inactive),0.201,-0.871 (inactive),-0.0126 (inactive),0.797 (inactive),0.304 (inactive),-0.294 (inactive),0.175 (inactive),-0.683 (inactive),0.447,0.169
Cc1ccc(S[C@]2(C(=O)NC(C)C)CC(=O)N(C3Cc4ccccc4C3)[C@@H]2c2ccc(CO)cc2I)cc1,0.6,-0.345,0.425,-1.7,-1.29,0.221,-0.277 (inactive),-0.697,-2.19,-0.526 (inactive),-0.703,-3.55 (inactive),-3.17 (inactive),-2.86 (inactive),0.379 (inactive),-0.639 (inactive),0.525 (inactive),0.969 (inactive),-2.08,-0.0795
CN(C)C(=O)[C@]1(CCC(=O)OC(C)(C)C)N=C(c2ccc(OCCCO)cc2)O[C@@H]1c1ccccc1,1.13,-0.0645,0.41,0.387,-0.014,0.101,0.756 (inactive),-0.368,0.211,0.534 (inactive),-0.0109,-0.0261 (inactive),0.352 (inactive),-0.19 (inactive),0.248 (inactive),0.0653 (inactive),0.0325 (inactive),-0.384 (inactive),0.448,-0.0773

# Reference: PubChem BioAssay
